This note sets out measurements from PubChem BioAssay (NCATS).

Inconclusive results are not listed. Activity calls are given as the source filed them. Calls come from the whole dose curve; as a rule, active = well fitted inhibition curve with a large enough effect; inconclusive = small, poorly fitted or top-dose-only effect; inactive = flat fitted curve, though single readings scatter.
% is set by controls: 0 for no effect and ±100 for the full control effect; potency is the fitted concentration of half-maximal effect.

Chain of Ubiquitin carboxyl-terminal hydrolase 1 (Homo sapiens) (O94782 whole entry, looked up): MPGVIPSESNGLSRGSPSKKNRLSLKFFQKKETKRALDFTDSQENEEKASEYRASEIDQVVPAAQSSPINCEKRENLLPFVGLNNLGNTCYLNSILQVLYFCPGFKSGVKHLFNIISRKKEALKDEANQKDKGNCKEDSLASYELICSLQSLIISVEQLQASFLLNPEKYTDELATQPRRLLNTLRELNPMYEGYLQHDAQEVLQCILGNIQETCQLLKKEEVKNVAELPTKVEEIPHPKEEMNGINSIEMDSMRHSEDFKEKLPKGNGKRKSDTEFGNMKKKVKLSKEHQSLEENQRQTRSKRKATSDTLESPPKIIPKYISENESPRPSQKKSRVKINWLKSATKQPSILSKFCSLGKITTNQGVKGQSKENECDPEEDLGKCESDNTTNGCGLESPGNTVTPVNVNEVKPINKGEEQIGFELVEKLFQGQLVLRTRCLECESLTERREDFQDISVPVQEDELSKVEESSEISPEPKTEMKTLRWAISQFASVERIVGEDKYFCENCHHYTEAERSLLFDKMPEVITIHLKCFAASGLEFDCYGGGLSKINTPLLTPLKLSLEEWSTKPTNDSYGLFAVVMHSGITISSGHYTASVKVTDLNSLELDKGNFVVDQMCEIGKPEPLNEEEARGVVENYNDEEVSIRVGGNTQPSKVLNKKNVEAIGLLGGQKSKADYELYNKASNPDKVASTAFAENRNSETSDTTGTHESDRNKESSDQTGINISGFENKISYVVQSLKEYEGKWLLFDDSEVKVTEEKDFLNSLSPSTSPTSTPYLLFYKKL

For this test, the target named is Ubiquitin carboxyl-terminal hydrolase 1 (Homo sapiens) (UniProt O94782). As to the kind of experiment: Inhibitors of USP1/UAF1: Pilot qHTS (AID 504865).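 For activity change, negative = inhibition: rhodamine fluorescence freed from ubiquitin-rhodamine substrate followed over time; top concentration of the series differs between compounds.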 Note: nearly all actives have a fitted effect of over 35% in size. The following applies: purified USP1/UAF1, Ub-rhodamine cleavage fluorescence; series mostly up to 114 µM; activity change, negative = inhibition: at the top concentration. In outline:
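Enzyme-free wells gave the negative control, while test wells held 1nM USP1/UAF1 preincubated with compound for 15 min at room temperature. Ub-Rho at 150nM final started the reaction, and fluorescence at 480/540 nm was recorded kinetically.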
(In general: Quantitative high-throughput screening tests each substance at several concentrations.)
For the molecule `NCC1O[C@@H](O[C@H]2C(O)C(O[C@@H]3C(O[C@H]4OC(CO)C(O)C(O)C4N)C(N)CC(N)[C@H]3O)O[C@@H]2CO)C(N)C(O)C1O` (some centres undefined), the “activity change, negative = inhibition” value is -9.82% (inactive).

Take `CC(=O)OC1C([N+]2(C)CCCCC2)C[C@H]2C3CC[C@H]4C[C@H](OC(C)=O)C([N+]5(C)CCCCC5)CC4(C)C3CCC12C` (some centres undefined): the “activity change, negative = inhibition” value was -5.23% (inactive). The same measure, in the same setting: under `NCCCCC(NC(CCc1ccccc1)C(=O)O)C(=O)N1CCCC1C(=O)O` (centres undefined) stands -6.38% (inactive).

As for `CC[C@@H]1CN2CCc3cc(OC)c(OC)cc3[C@H]2C[C@@H]1C[C@H]1NCCc2cc(OC)c(OC)cc21`, the “activity change, negative = inhibition” value is 13.3% [at 54.9 µM] (inactive). Take `COc1cc2c(cc1OC)-c1c(OC)c(OC)c(C=O)c3c1[C@H](C2)N(C)CC3`: the Potency is 20 µM (active). Take `C[C@]12CCC3C(CC[C@]4(O)C[C@@H](O)CC[C@]34C=O)[C@@]1(O)CC[C@@H]2C1=CC(=O)OC1` (some centres undefined): the “activity change, negative = inhibition” value was -3.22% (inactive). Regarding `CNC(C)C1CC[C@H](N)[C@@H](OC2C(N)C[C@H](N)[C@@H](OC3OC[C@](C)(O)C(NC)[C@H]3O)C2O)O1` (some centres undefined), the “activity change, negative = inhibition” value is -7.97% (inactive). Same read-out and setting: under `CC[C@@H]1CN2CCc3cc(OC)c(OC)cc3[C@@H]2C[C@@H]1C[C@H]1NCCc2cc(OC)c(OC)cc21` stands -13.9% (inactive). As to `CN[C@@H](CC(C)C)C(=O)N[C@@H]1C(=O)N[C@H](CC(N)=O)C(=O)N[C@@H]2C(=O)N[C@H]3C(=O)N[C@H](C(=O)N[C@H](C(=O)O)c4cc(O)cc(O)c4-c4cc3ccc4O)[C@H](O)c3ccc(c(Cl)c3)Oc3cc2cc(c3O[C@H]2O[C@@H](CO)[C@@H](O)[C@@H](O)[C@@H]2O[C@@H]2C[C@](C)(N)[C@H](O)[C@H](C)O2)Oc2ccc(cc2Cl)[C@@H]1O`, the “activity change, negative = inhibition” value is 11% [at 54.9 µM] (inactive).
